SMILES strings stand for the structures. Compounds without any hit were thinned out: in the full panel of roughly 83,000, 20% have a hit.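 Single-concentration screen, 48 h exposure, 96-well plates. Endpoint: percent growth. Below 10 = active.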 A number with no mark means an inactive call. Calls of active or inactive are those of the source.

This assay deals with NCI-H226 lung. The assay is described as follows: NCI-60 one-dose screen, 48 h (100 = growth as untreated, 0 = no growth, -100 = all killed). To be noted: 10 µM unless noted.
Consider `Cc1ccc(C(=O)Nc2cc(-n3cnc(F)c3)cc(C(F)(F)F)c2)cc1C#Cc1cnc2cccnn12`, for which the growth was 44.4%. Regarding `O=C(N/N=C/c1ccc(-c2cccc([N+](=O)[O-])c2)s1)c1[nH]c2ccc(Br)cc2c1-c1ccccc1`, the growth is 94.8%. Next, `Nc1cc2ccccc2c(=O)n1NC(=O)c1ccccc1`: 80.8%. The figure for `C[C@@H]1[C@H]2C[C@@H](C[C@H]1NCc1nc3ccccc3n1C1CCCCCC1)C2(C)C` is 57.2%; for `COc1cc2cc(C(=O)N3C[C@@H](CCl)c4c3cc(OC(=O)N(CCC(=O)N3CCN(C)CC3)[C@H]3CCSSC3)c3ccccc43)[nH]c2c(OC)c1OC` it is -15.3% (active); for `Cc1cn(-c2cc(NC(=O)c3ccc(C)c(-n4cc(-c5cnc6cccnn56)nn4)c3)cc(C(F)(F)F)c2)cn1` it is 68.8%. The figure for `Cn1cc(-c2cc(N)n3nc(-c4c[nH]c5ccc(F)cc45)cc3n2)c2cccnc21` is -67.5% (active); for `FC(F)(F)c1cc2c(Cl)ncnc2n1CCN1CCOCC1` it is 91.4%. `CCOC(=O)/C(F)=C/C1CC1C1CCN(C(=O)OC(C)(C)C)CC1` (stereo not drawn): the growth was 95.2%. Next, `O=C(Nc1ccc(-c2ccc3c(c2)NC(=O)/C3=C\c2ccc[nH]2)cc1)Nc1cccc(Cl)c1`: 2.01% (active). As for `O=Cc1cncc(-c2ccc3ncnc(N4CCc5cc(F)c(Cl)cc54)c3c2)c1`, the growth is 10.8%.

As to `Fc1ccc(F)c(CNc2nc(SCCN3CCOCC3)nc3c2cnn3CC(Cl)c2ccc(Br)cc2)c1` (stereo not drawn), the growth is 16.2%. In the case of `Cc1nc(N)ncc1-c1ccc2ncnc(N3CCc4cc(F)c(Cl)cc43)c2c1`, the growth was 73.7%. In the case of `O=C(Cn1c(/C=C/c2ccc([N+](=O)[O-])cc2)nc2ccccc2c1=O)Nc1ccccc1`, the growth was -0.971% (active). The figure for `Nc1nc2cc(-c3ccc4ncnc(NCc5ccccc5)c4c3)ccc2o1` is -45.9% (active); for `COc1ccc(-c2nc3ccc(-c4nnc(SCc5ccccc5)o4)cc3[nH]2)cc1` it is -76.5% (active); for `O=C(OCCOCCO)N(c1cccc(Br)c1)c1nc(SCCN2CCOCC2)nc2c1cnn2CC(Cl)c1ccc(Br)cc1` (stereo not drawn) it is 32.1%.

On to `Oc1ccc(Cl)c(Nc2nc(SCCN3CCOCC3)nc3c2cnn3CC(Cl)c2ccc(Br)cc2)c1` (stereo not drawn), for which the growth is 38.5%. The figure for `O=C1/C(=C/C=C/c2ccco2)SC(=S)N1CC(=S)C1C=CS(=O)(=O)C1` (stereo not drawn) is 89.1%. Next, `COC(=O)c1cc(C(=O)CBr)n2c1ccc1c3ccccc3ccc12`: 53.4%.

For `Cc1ccc(-c2cc(C(=O)N=Nc3c(O)[nH]c4ccc(F)cc34)c3ccccc3n2)cc1`, the growth is 59%. Next, `Nc1cc(-c2c[nH]c3ccc(F)cc23)nc2cc(-c3c[nH]c4ccccc34)nn12`: 52.9%; `COc1cc(NC(=O)CSc2nnc(-c3ccc(-c4nc5ccc(Cl)cc5[nH]4)cc3)o2)cc(OC)c1OC`: 57.3%; `COc1ccc(C(=O)NNC(=O)CSc2nc3sc4c(c3c(=O)n2-c2ccc(Cl)cc2)CCCC4)cc1`: 33.1%. Take `CN(CCSSCCN1CCOCC1)C(=O)Oc1cc2c(c3ccccc13)[C@H](CCl)CN2C(=O)c1cc2cc(OCCCN3CCC3)ccc2[nH]1`: the growth was -11.7% (active). For the compound `O=C(Cc1c(-c2ccccc2[N+](=O)[O-])n(-c2ncnc3c2c(-c2ccccc2)c(-c2ccccc2)n3Cc2ccccc2)[nH]c1=O)c1ccc(Cl)c(Cl)c1`, the growth was 24.7%. The figure for `O=C(c1ccc(Cl)cc1)C1[C@H](c2ccccc2Cl)[C@@H](c2ccccc2)NC12C(=O)Nc1ccc(Br)cc12` (stereo partly drawn) is -89.1% (active); for `Cc1cccc(-c2ccccc2Oc2ccc3nnc(Cl)n3n2)c1` it is 103%.

For `CCC1(OC(=O)c2ccccc2SSCCOC(=O)CCCCC2SCC3NC(=O)NC32)C(=O)OCc2c1cc1n(c2=O)Cc2cc3ccccc3nc2-1` (stereo not drawn), the growth was 41.6%.

Turning to `COc1ccc(/C=C/c2nc3ccccc3n3c(-c4cccc([N+](=O)[O-])c4)nnc23)cc1`, the growth was -14.8% (active). The figure for `Cc1ccc(C(=O)Nc2cc(-c3ccncc3)cc(C(F)(F)F)c2)cc1C#Cc1cnc2cccnn12` is 27.9%; for `COc1ccc(N=Nc2c(N)nn3c(N)c(C#N)c(-c4ccccc4)nc23)cc1` it is 0.868% (active); for `N#Cc1ccc(C(=O)NNC(=O)CSc2nc3sc4c(c3c(=O)n2-c2ccc(Cl)cc2)CCCC4)cc1` it is 54.1%.

As for `CCCCCCCCc1ccc(C(=O)Nc2cccc(O)c2)cc1`, the growth was 67.8%. As to `COc1ccc(/C=C/C(=O)c2ccc(OC)c(S(N)(=O)=O)c2)c(C(F)(F)F)c1`, the growth was -40.9% (active). Consider `C#CCN(C)CCCOc1ccc(N(CC)C(=O)c2cc(C(C)C)c(O)cc2O)cc1Cl`, for which the growth is -13.8% (active). The figure for `CC1=C(C(=O)OCc2ccccc2)C(c2ccc(N(C)C)cc2)n2c(nc3ccccc32)N1` (stereo not drawn) is 70.1%; for `Cc1ccc(C2CC(c3ccc(NC(=O)Nc4ccccc4)cc3)=NN2c2ccc(S(N)(=O)=O)cc2)cc1` (stereo not drawn) it is -80.4% (active).
